Env fusion inh: inhibitors of HIV-1 Env-driven cell-cell fusion, primary screen, HeLa-JRFL effector, CEM21 target cells, luciferase. inhibition, % at 12.3 µM. actives 1.1% (n = 360,000). AID 651610, 2012;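 active = mean replicate inhibition score of at least 50 and every replicate individually at or above 50; inconclusive = only one of the two criteria met; inactive = mean below 50 and not all replicates reaching 50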;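 also: 0% = plate neutral controls and 100% = maraviroc near 300 nM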
miR122 inh: miR-122 Renilla sensor signal increase in Huh7, primary screen, miR-122 inhibitor project, cell-based, single point, plate reader | Huh7 miR-122 Renilla luciferase sensor, 48 h; neutral wells = 0, positive control = 100 | activation (reporter increase), % at 12.5 µM | actives 0.3% (n = 340,000) | AID 602342, 2012;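 active = mean replicate activation score at least 90 and every replicate individually at or above 90; inconclusive = only one of the two criteria met; inactive = neither criterion met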;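 also: higher luciferase means less miR-122 activity so hits act as miR-122 inhibitors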
Wnt bcat act: Wnt/beta-catenin pathway activators, primary screen, cell-based, plate reader, single point. Wnt/beta-catenin reporter cell assay, activator. actives 1.2% (n = 300,000). activation, % at 9.35 µM; in the data active = activation above about 30%, passing the limit was not always enough; inconclusive = no clear call, values can overlap the other calls;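 also: 0% = neutral control wells and 100% = positive control wells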
MITF TRPM1 HTS: activators of MITF-driven TRPM1 promoter reporter, primary screen, cell-based, SK-MEL-5, luciferase, single point | SK-MEL-5 TRPM1-promoter luciferase, 24 h; % of positive control, neutral wells = 0 | activation, % at 12.5 µM | actives 0.75% (n = 300,000) | AID 588334, 2011;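 active = mean activation of at least 80% with every replicate also reaching 80%; inconclusive = mean reaches 80% but some replicate falls short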;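 also: 0% = neutral control wells and 100% = parthenolide positive control wells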
esBAF inh: Bmi1 luciferase reporter increase in mESCs, primary screen, esBAF inhibitor project, mouse ES cells, Bmi1 luciferase knock-in, single point. 24 h; 100% = twice the neutral-well signal. reporter increase, % at 12.5 µM. actives 2% (n = 350,000). AID 602393, 2012; in the data active = activation above about 40%; inconclusive = no clear call, values can overlap the other calls;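 also: 0% = median of the plate's neutral control wells and 100% = double that signal; a rise in the Bmi1 reporter signal indicates esBAF inhibition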
The depositor's hits bear a star; ? = inconclusive; . = not tested or not shown; [ ] = another dose, or the depositor's remark. A selection: hits, their analogues and other compounds. The true share with any hit is near 3.4%.

SMILES	Env fusion inh	miR122 inh	Wnt bcat act	MITF TRPM1 HTS	esBAF inh
CO[C@@H]1CN(C)C(=O)c2ccc(NS(=O)(=O)c3ccc(C)cc3)cc2OC[C@@H](C)N(C(=O)NC(C)C)C[C@@H]1C	.	2.8[16.7 µM]	.	.	3.1
O=C(NCc1ccccc1)c1cccc(COc2ccc3c(c2)CCC3)c1	30.8	.	.	-27.3	.
Nc1c(N=Nc2ccccc2F)c(=O)[nH]n1-c1ccccc1	.	2.6	10.8	54.2	69.4*
CC(=O)Nc1cccc(Oc2ccc(-c3noc(C)n3)cc2)c1	-37.2	-11.5	26.7	56.1	72.2*
Cc1ccc(NC(=O)/C(Cl)=C\c2ccccc2)cc1	-273.1	-0.4	17.1	44.1	-38.3
CC(C)CN(C(=O)C(c1ccccc1)c1ccccc1)c1c(N)n(CC(C)C)c(=O)[nH]c1=O	79.3*	-5.7	-1.1	3.8	1.5
COc1ccc(CNC(=O)c2c(C)nc3ccccn23)cc1	?	-3.7	7.2	0.3	-3.0
O=C(C[C@H]1C=C[C@H](NC(=O)CCN2CCCCC2)[C@@H](CO)O1)Nc1ccc(-c2ccccc2)cc1	2.9[16.7 µM]	-0.1[16.7 µM]	.	.	0.5
CC=Cc1ccc2n(c1=O)C[C@@H]1[C@@H](CO)[C@H](C(=O)NCCc3ccncc3)[C@H]2N1CCC(F)(F)F (mixture of isomers)	1.5[16.7 µM]	.	.	.	-2.1
OC(Cc1nc2ccccc2[nH]1)c1ccccc1Cl (centres undefined)	.	-7.5	-1.4	52.6	54.9*
CCS(=O)(=O)N1Cc2ccccc2CC1C(=O)N(C)CC(=O)Nc1cccc(F)c1 (centres undefined)	-17.0	.	-0.5	6.4	46.6*
COc1ccc(N/N=C(\C#N)C(=N)N2CCOCC2)cc1	18.7	3.9	2.7	17.3	.
O=C(N[C@H]1CC[C@@H](CCNC(=O)C2CCC2)O[C@H]1CO)c1ccccn1	-5.3[16.7 µM]	.	.	.	-2.1
Cc1nc2ccc(NC(=O)c3ccccc3)cc2s1	-16.3	.	?	58.7	.
COCCn1c(C)cc(C(=O)COC(=O)c2cc3c(s2)CCC3)c1C	36.8	314.7*	19.5	.	10.6
CC(C)CN(C(=O)COC(=O)C12CC3CC(CC(O)(C3)C1)C2)c1c(N)n(Cc2ccccc2)c(=O)[nH]c1=O	.	-3.8	-1.6	.	-5.2
O=C(C1CC1)N1CCCCN2[C@H](C1)[C@@H](c1ccc(C#CC3(O)CCCC3)cc1)[C@@H]2CO	.	-25.3[16.7 µM]	.	.	.
CO[C@H]1CN(C)C(=O)c2cc(NS(=O)(=O)c3cn(C)cn3)ccc2OC[C@H](C)N(C)C[C@H]1C	-3.0[16.7 µM]	-0.8[16.7 µM]	.	.	2.2
C(=NN1CCCCCC1)c1ccc2c(c1)OCO2	-122.6	-0.3	32.8*	22.9	18.8
COc1ccc(S(=O)(=O)Nc2ccc3c(c2)C(=O)N([C@@H](C)CO)C[C@H](C)[C@H](CN(C)Cc2ccc(Cl)c(Cl)c2)OCCCC[C@@H](C)O3)cc1	11.0[16.7 µM]	-12.1[16.7 µM]	.	.	-2.6
Clc1ccc(OCc2nc3ccccc3[nH]2)cc1	-44.2	-1.2	10.9	88.0*	85.2*
Cn1c2ccccc2c(=O)c2ccc(C#Cc3ccccn3)cc21	-15.7	.	-0.6	.	.
Cc1ccc(S(=O)(=O)NCc2ccco2)c(C)c1C	.	107.3*	-5.1	11.7	-1.4
COC(=O)CCC(=O)Nc1sc2c(c1C#N)CCCC2	.	-2.8	-3.5	-17.9	-6.5
CCCC(=O)Nc1ccc2c(c1)OC[C@@H](C)N(C(=O)CN(C)C)C[C@H](C)[C@H](OC)CN(C)C2=O	-5.2[16.7 µM]	.	.	.	-7.2
SMILES	Env fusion inh	miR122 inh	Wnt bcat act	MITF TRPM1 HTS	esBAF inh
CCc1ccc([C@H]2[C@@H]3C(=O)C[C@@H]4C(=O)N(C)C(=O)[C@@H]4[C@@H]3CN2S(=O)(=O)c2ccc(C)cc2)cc1	-13.8	3.5	-0.3	.	2.7
ClC1(Cl)CC1CSc1nc2ccccc2[nH]1 (centres undefined)	2.0	.	8.5	65.5	.
O=S(=O)(Nc1cccc(-c2ccc(N3CCCCCC3)nn2)c1)c1cccc(F)c1	-13.4	32.2	28.8	98.5*	65.8*
COc1ccc(-c2[nH]ncc2CNC(C)CCn2cccn2)cc1F (centres undefined)	-12.8	-3.6	-2.5	20.5	2.9
CC(C)(C)NC(=O)C(=O)N/N=C/c1cccs1	-23.0	-3.3	21.8	.	45.6*
C[C@@H]1CN([C@@H](C)CO)C(=O)c2cc(NC(=O)NC3CCCCC3)ccc2O[C@@H](C)CCCCO[C@H]1CN(C)C(=O)Nc1cccc2ccccc12	43.1[16.7 µM]	-4.4[16.7 µM]	.	.	1.5
CC1(Cc2cccc(F)c2)C(=O)Nc2ccc(OC(F)(F)F)cc21 (centres undefined)	35.5	-2.8	-1.2	.	2.1
COc1ccc(-c2[nH]ncc2CNC(C)c2ccccc2Cl)cc1F (centres undefined)	51.5	-5.0	43.3*	21.3	-8.2
C[C@@H]1CN([C@H](C)CO)S(=O)(=O)c2ccc(-c3cncnc3)cc2O[C@@H]1CN(C)C(=O)Cc1ccccc1	-37.5[16.7 µM]	1.6[16.7 µM]	.	.	-12.7
Cc1cc(Cl)ccc1OCC(=O)Nc1ccccc1CO	-325.3	-0.9	16.7	37.1	42.4*
O=C(NCc1ccccc1)c1cc(-c2cccc(O)c2)on1	-56.0	3.6	19.9	.	68.5*
C[C@H](CO)N1C[C@H](C)[C@H](CN(C)Cc2ccc(F)cc2)OCc2ccccc2-c2ccccc2C1=O	56.7*[16.7 µM]	.	.	.	-3.9
CN1C(=O)/C(=C2\SC(N3CCCCCC3)=NC2=O)c2ccccc21	-88.1	1.9	.	.	46.0*
CC(C)NC(=O)N(C)C[C@H]1OCCCC[C@@H](C)Oc2ccc(NC(=O)CCCN(C)C)cc2C(=O)N([C@@H](C)CO)C[C@H]1C	6.8[16.7 µM]	-0.7[16.7 µM]	.	.	.
Cc1ccc(CSc2nnc([C@@H]3CCCN3)o2)cc1	-15.2	-2.9	.	.	6.1
COC(=O)c1c(-c2ccsc2)sc2ccc(-c3cc(OC)c(OC)c(OC)c3)cc12	59.2*	.	-11.7	5.3	0.8
Cc1cnc(C(=O)Nc2ccc(OC(F)(F)F)cc2)cn1	-65.3	-4.8	8.2	.	44.5*
Cc1ccc(NC(=O)C2CC(=O)N(Cc3ccccc3)C2)nc1 (centres undefined)	-56.4	3.6	-2.0	-6.5	2.7
CCCCN1C(=S)NC[C@@H]1Cc1cccc2ccccc12	-8.7	-4.2	11.7	31.5	59.0*
O=C(Nc1ccc2c(c1)CCC2)c1ccc(F)c(S(=O)(=O)N2CCOCC2)c1	12.9	.	83.0*	13.7	.
Cc1ccc(Nc2nnns2)cc1	.	-5.1	.	7.3	.
C(=C\n1nnc2ccccc21)/c1ccccn1	-51.6	10.9	33.9*	41.7	-13.4
CS(=O)(=O)c1ccc2nc(NC(=O)CS(=O)(=O)Cc3ccccc3)sc2c1	-1.2	.	-0.2	7.9	.
Cc1cc(C(=O)COC(=O)c2ccc(NC(=O)CC#N)cc2)c(C)n1C1CC1	-29.1	-1.2	8.5	50.4	68.1*
CCC(=O)N1CCCc2cc(S(=O)(=O)N3CCN(c4ccccc4F)CC3)ccc21	40.9*	.	-2.7	.	8.9
